From PubChem BioAssay AID1159580 (chemical genetic matrix, 2015)
Hit rate of the full screen: of about 5,500 compounds, about 2,000 (36%) were called active. Another 18% or so got no clear call; they are omitted. Rule as the data show it: active = normalized growth mostly below about 0.91 (no sharp cut-off); inconclusive = no clear call, values can overlap the other calls; inactive = mostly above about 0.92. The list shows a part of the results.

Assay: chemical genetic growth profiling, strain panel (AID 1159580);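 also: tested at 20 µM; growth read once vehicle control cultures reached saturation at 30 °C; 1 = growth at the plate median or of vehicle wells; lower values mean less growth of the strain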
Settings: S. cerevisiae deletion strains, growth OD
[1] = locus YAL013W, strain DEP1, active compounds read low
[2] = locus YGR078C, strain PAC10, active compounds read low
[3] = locus YJR075W, strain HOC1, active compounds read low
[4] = locus YMR307W, strain GAS1, active compounds read low

Measured: normalized growth

CN1C[C@@H](CS(=O)(=O)N(C)C)C[C@@H]2c3cccc4c3c(cn4C)C[C@H]21
inactive: [1] 1 | locus YAL040C, strain CLN3, active compounds read low 1.01 | locus YCL061C, strain MRC1 (second series), active compounds read low 1 | locus YDR363W, strain ESC2, active compounds read low 1.01 | locus YER002W, strain NOP16, active compounds read low 1.01 | [2] 1.01 | [3] 1 | [4] 1.03 | locus YNL175C, strain NOP13, active compounds read low 1.01 | locus YNL197C, strain WHI3, active compounds read low 1.02 | locus YNL224C, strain SQS1, active compounds read low 1.01 | locus YOR083W, strain WHI5 (second series), active compounds read low 1.03

Cc1c(C)c(C)c(CO)c(C)c1C
inactive: [1] 0.988 | locus YBR229C, strain ROT2, active compounds read low 1.01 | locus YDL101C, strain DUN1, active compounds read low 1.01 | locus YDR150W, strain NUM1, active compounds read low 0.981 | locus YEL061C, strain CIN8, active compounds read low 0.996 | [2] 0.998 | locus YHR030C, strain SLT2, active compounds read low 1.06 | locus YHR087W, strain rtc3, active compounds read low 1.01 | locus YJL187C, strain SWE1, active compounds read low 1 | locus YJR043C, strain POL32, active compounds read low 1 | [3] 1.04 | locus YLR039C, strain RIC1, active compounds read low 0.98 | locus YLR058C, strain SHM2 (second series), active compounds read low 1.02 | locus YLR085C, strain ARP6, active compounds read low 1.06 | locus YLR262C, strain YPT6, active compounds read low 0.955 | locus YML094W, strain GIM5, active compounds read low 0.996 | locus YMR219W, strain ESC1, active compounds read low 1.01 | locus YMR263W, strain SAP30, active compounds read low 0.993 | [4] 1.03 | locus YNL153C, strain GIM3, active compounds read low 0.97 | locus YNL298W, strain CLA4 (second series), active compounds read low 1.04 | locus YNL322C, strain KRE1, active compounds read low 1.01 | locus YNR030W, strain Alg12, active compounds read low 1 | locus YPL055C, strain LGE1, active compounds read low 0.997 | locus YPL241C, strain CIN2, active compounds read low 0.989 | locus YPR135W, strain CTF4, active compounds read low 1
